The nature of test [1]: p53 stabilisation in HPV-positive human cells, imaging, p53-positive nuclei imaging, 24 h, 48 h (AID 1508601). Conditions: 24/48 h.
Test [2] has as its target Cellular tumor antigen p53 (Homo sapiens) (UniProt P04637). Described as above. The following applies: 24/48 h, stronger effect = higher value.
[3] abbreviates: measured here: cell number at 24 h, Library stock concentration: 3.33 mM.
Setting [4] is: measured here: cell number at 48 h, Library stock concentration: 3.33 mM.
[5] abbreviates: Library stock concentration: 3.33 mM.
[6] abbreviates: measured here: p53 positive nuclei at 24 h, Library stock concentration: 3.33 mM.
Where [7] appears, read: measured here: cell number at 24 h, Library stock concentration: 46 uM.
The mark [8] stands for this setting: measured here: cell number at 24 h, Library stock concentration: 278 uM.
Where [9] appears, read: measured here: cell number at 24 h, Library stock concentration: 1.67 mM.
The mark [10] stands for this setting: measured here: cell number at 24 h, Library stock concentration: 10 mM.
[11] abbreviates: measured here: cell number at 48 h, Library stock concentration: 46 uM.
The mark [12] stands for this setting: measured here: cell number at 48 h, Library stock concentration: 278 uM.
The mark [13] stands for this setting: measured here: cell number at 48 h, Library stock concentration: 1.67 mM.
The mark [14] stands for this setting: measured here: cell number at 48 h, Library stock concentration: 10 mM.
Where [15] appears, read: Library stock concentration: 46 uM.
Setting [16] is: Library stock concentration: 278 uM.
Setting [17] is: Library stock concentration: 1.67 mM.
Where [18] appears, read: Library stock concentration: 10 mM.
Where [19] appears, read: measured here: p53 positive nuclei at 24 h, Library stock concentration: 46 uM.
[20] abbreviates: measured here: p53 positive nuclei at 24 h, Library stock concentration: 278 uM.
Setting [21] is: measured here: p53 positive nuclei at 24 h, Library stock concentration: 1.67 mM.
[22] abbreviates: measured here: p53 positive nuclei at 24 h, Library stock concentration: 10 mM.
Where [23] appears, read: measured here: cell number at 24 h, Library stock concentration: 80 uM.
Where [24] appears, read: measured here: cell number at 24 h, Library stock concentration: 400 uM.
Where [25] appears, read: measured here: cell number at 24 h, Library stock concentration: 2 mM.
[26] abbreviates: measured here: cell number at 48 h, Library stock concentration: 80 uM.
Setting [27] is: measured here: cell number at 48 h, Library stock concentration: 400 uM.
[28] abbreviates: measured here: cell number at 48 h, Library stock concentration: 2 mM.
[29] abbreviates: Library stock concentration: 80 uM.
Setting [30] is: Library stock concentration: 400 uM.
Setting [31] is: Library stock concentration: 2 mM.
Where [32] appears, read: measured here: p53 positive nuclei at 24 h, Library stock concentration: 80 uM.
Where [33] appears, read: measured here: p53 positive nuclei at 24 h, Library stock concentration: 400 uM.
[34] abbreviates: measured here: p53 positive nuclei at 24 h, Library stock concentration: 2 mM.

Each structure is given as a SMILES string. Values joined by “and” are separate entries in the source; they are usually repeats but may differ in a detail not shown here. Equal values may be shown once. About 85 (1%) of roughly 5,700 compounds were called active. Cut-off read from the data, not from the text of the source: active = p53-positive nuclei above about 36% (passing the limit was not always enough); inactive = the rest. The entries come from a sample that favours actives as a whole.

Chain of Cellular tumor antigen p53 (Homo sapiens) (P04637 whole entry, looked up): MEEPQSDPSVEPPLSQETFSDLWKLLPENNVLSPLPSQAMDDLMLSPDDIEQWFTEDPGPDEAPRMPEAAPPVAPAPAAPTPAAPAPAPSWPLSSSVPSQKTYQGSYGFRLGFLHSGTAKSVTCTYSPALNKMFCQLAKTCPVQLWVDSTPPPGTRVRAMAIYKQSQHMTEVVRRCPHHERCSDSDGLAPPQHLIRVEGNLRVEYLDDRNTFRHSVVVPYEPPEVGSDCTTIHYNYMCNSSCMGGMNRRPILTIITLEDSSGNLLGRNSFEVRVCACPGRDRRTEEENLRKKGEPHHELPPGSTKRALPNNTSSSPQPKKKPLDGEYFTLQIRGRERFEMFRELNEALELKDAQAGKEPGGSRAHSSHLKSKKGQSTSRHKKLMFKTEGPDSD

Regarding `O=C(NN=Cc1ccc(O)c(O)c1)c1cc2ccccc2cc1O`, the nuclei count, normalised in test [1] (setting [3]) came to 108%; in test [1] (setting [4]), 99.5%. For the same molecule, the values for the p53-positive nuclei, normalised in test [2] (setting [5]) and in test [2] (setting [6]) were 0.0529% (inactive) and -0.25%, respectively.

Take `CCOC(=O)NC1CCC2C(C1)CC1C(=O)OC(C)C1C2C=Cc1ccc(-c2cccc(F)c2)cn1` (stereo unspecified): the nuclei count, normalised in test [1] (setting [7]) was 115%; in test [1] (setting [8]), 108%; in test [1] (setting [9]), 101%; in test [1] (setting [10]), 105%; in test [1] (setting [11]), 117%; in test [1] (setting [12]), 109%. The nuclei count, normalised in test [1] (setting [13]) and in test [1] (setting [14]) was 107% throughout. Further, the p53-positive nuclei, normalised in test [2] (setting [15]) is -0.0807% (inactive); in test [2] (setting [16]), -0.17% (inactive); in test [2] (setting [17]), 0.0724% (inactive); in test [2] (setting [18]) it was -0.166% (inactive); in test [2] (setting [19]), -0.0891%; in test [2] (setting [20]), -0.151%. The values for the p53-positive nuclei, normalised in test [2] (setting [21]) and in test [2] (setting [22]) were -0.079% and 0.188%, respectively.

With `Nc1ccccc1NC(=O)c1ccc(CNc2nccc(-c3cccnc3)n2)cc1`, the nuclei count, normalised in test [1] (setting [23]) worked out at 128%; in test [1] (setting [24]), 124%; in test [1] (setting [25]), 125%; in test [1] (setting [3]), 42.1%; in test [1] (setting [10]) it was 49.9%; in test [1] (setting [26]), 109%. Also, the nuclei count, normalised in test [1] (setting [27]) stood at 107%; in test [1] (setting [28]), 98.1%; in test [1] (setting [4]) it was 30.1%; in test [1] (setting [14]), 29.3%. In addition, the p53-positive nuclei, normalised is 8% (inactive) in test [2] (setting [29]); 0.396% (inactive) in test [2] (setting [30]); 1.82% (inactive) in test [2] (setting [31]); 23.5% (inactive) in test [2] (setting [5]); 83.5% (active) in test [2] (setting [18]); 4.97% in test [2] (setting [32]). The p53-positive nuclei, normalised was found to be 0.046% in test [2] (setting [33]), 0.551% in test [2] (setting [34]), 10.3% in test [2] (setting [6]) and 87.6% in test [2] (setting [22]).

Consider `Nc1ccccc1NC(=O)c1ccc(CNC(=O)OCc2cccnc2)cc1`, for which the nuclei count, normalised amounted to 96% in test [1] (setting [7]); 114% in test [1] (setting [23]); 104% in test [1] (setting [8]); 118% in test [1] (setting [24]); 107% in test [1] (setting [9]); 124% in test [1] (setting [25]). Also, the nuclei count, normalised is 104% in test [1] (setting [3]); 90.8% and 96% in test [1] (setting [10]); 107% in test [1] (measured here: cell number at 24 h, concentration not given here); 96.3% in test [1] (setting [11]); 103% in test [1] (setting [26]); 103% in test [1] (setting [12]). For the same molecule, the nuclei count, normalised in test [1] (setting [27]) was 100%; in test [1] (setting [13]), 95.3%; in test [1] (setting [28]), 101%; in test [1] (setting [4]) it was 88.9%; in test [1] (setting [14]), 58% and 57.5%; in test [1] (measured here: cell number at 48 h, concentration not given here) it was 103%. Also, the p53-positive nuclei, normalised in test [2] (setting [15]) was -0.0533% (inactive); in test [2] (setting [29]), -0.489% (inactive); in test [2] (setting [16]), -0.145% (inactive); in test [2] (setting [30]) it was -0.1% (inactive); in test [2] (setting [17]) it was 3.54% (inactive); in test [2] (setting [31]), 0.00969% (inactive). In addition, the p53-positive nuclei, normalised was 0.482% (inactive) in test [2] (setting [5]); 17.1% (inactive) and 14.2% (inactive) in test [2] (setting [18]); 0.78% (inactive) in test [2] (concentration not given here); 0.084% in test [2] (setting [19]); -0.0702% in test [2] (setting [32]); -0.207% in test [2] (setting [20]). In addition, the p53-positive nuclei, normalised in test [2] (setting [33]) is 0.0634%; in test [2] (setting [21]), 5.23%; in test [2] (setting [34]), 0.00201%; in test [2] (setting [6]), 0.899%; in test [2] (setting [22]) it was 34.2% and 14.9%; in test [2] (measured here: p53 positive nuclei at 24 h, concentration not given here) it was 0.224%.

With `Cc1ccc(NC(=O)c2ccc(CN3CCN(C)CC3)cc2)cc1Nc1nccc(-c2cccnc2)n1`, the nuclei count, normalised in test [1] (setting [23]) is 114%; in test [1] (setting [24]), 85.7%; in test [1] (setting [25]), 91%; in test [1] (setting [3]), 99% and 103%; in test [1] (setting [10]) it was 87.2%; in test [1] (setting [26]), 112%. In addition, the nuclei count, normalised was 84.9% in test [1] (setting [27]); 92.2% in test [1] (setting [28]); 99.2% and 104% in test [1] (setting [4]); 87.9% in test [1] (setting [14]). The p53-positive nuclei, normalised is 0.0518% (inactive) in test [2] (setting [29]); 0.00427% (inactive) in test [2] (setting [30]); -0.0247% (inactive) in test [2] (setting [31]); -0.686% (inactive) and -0.212% (inactive) in test [2] (setting [5]); -0.182% (inactive) in test [2] (setting [18]); 0.0696% in test [2] (setting [32]). In addition, the p53-positive nuclei, normalised was 0.334% in test [2] (setting [33]); 0.0437% in test [2] (setting [34]); -0.375% and -0.356% in test [2] (setting [6]); -0.0433% in test [2] (setting [22]).
